Compounds with a hit are over-represented: about 2.3% of the library has one in this group of screens.
IDH1 R132H inh = human IDH1 R132H inhibition; O75874; IDH1-R132H enzyme, NADPH consumption, diaphorase/resazurin fluorescence; Potency, µM (series often up to 76.6 µM), for the others: at the highest dose activity change, negative = inhibition, hits mostly inhibitors; 390,000 compounds, 0.093% hits; AID 602179; also: potency is read from the fitted curve at half-maximal effect; % is scaled to controls: 0 for no effect and ±100 for the full control effect; nearly all actives have a fitted effect of over 65% in size
Target sequence (O75874 whole entry R132H, stated change not applied): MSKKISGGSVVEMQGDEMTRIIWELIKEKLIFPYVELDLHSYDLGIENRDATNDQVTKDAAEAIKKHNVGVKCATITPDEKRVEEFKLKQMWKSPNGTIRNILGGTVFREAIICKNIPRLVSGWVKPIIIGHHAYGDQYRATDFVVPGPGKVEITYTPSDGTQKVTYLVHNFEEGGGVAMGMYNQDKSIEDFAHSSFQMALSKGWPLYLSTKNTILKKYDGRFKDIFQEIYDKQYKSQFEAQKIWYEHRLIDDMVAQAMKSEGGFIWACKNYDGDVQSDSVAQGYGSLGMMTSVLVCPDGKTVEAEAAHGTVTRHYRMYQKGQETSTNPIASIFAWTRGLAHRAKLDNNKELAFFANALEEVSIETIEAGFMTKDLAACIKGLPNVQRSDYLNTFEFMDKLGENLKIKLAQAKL
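IDH1-R132H (0.5 ug/mL dispensed) in pH 7.5 Tris buffer was preincubated 30 min with compound, then given a substrate mix of 0.016 mM NADPH and 2 mM alpha-KG for 80 min at room temperature; remaining NADPH was read by diaphorase/resazurin fluorescence.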
Apoferritin bind = candidate novel general anesthetic via apoferritin binding. P02791. AID 485281. 350,000 compounds, 0.074% hits. Potency, µM (series often up to 77.5 µM), without a hit: at the top dose activity change, negative = displacement, usual class: inhibitors. apoferritin/1-aminoanthracene competitive binding, fluorescence; also: potency is read from the fitted curve at half-maximal effect; % is scaled to controls: 0 for no effect and ±100 for the full control effect; nearly all actives have a fitted effect of over 20% in size
Target sequence (P02791 2-175 limits assumed): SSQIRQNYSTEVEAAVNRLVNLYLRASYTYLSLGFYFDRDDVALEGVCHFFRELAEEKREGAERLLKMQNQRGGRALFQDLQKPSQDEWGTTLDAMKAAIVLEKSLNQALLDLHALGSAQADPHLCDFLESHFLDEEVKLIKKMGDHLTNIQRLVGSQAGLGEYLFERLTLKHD
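Concentration-response curves derived by four-parameter Hill fitting of normalized fluorescence, where compounds displaced 1-AMA from 10 uM horse apoferritin following a brief 10 min room-temperature incubation; propofol titration acted as positive control.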
Nrf2 ARE act = Nrf2 pathway activation; 410,000 compounds, 0.31% hits; Potency, µM (series often up to 46.1 µM), for the others: top-dose activation, most hits filed as activators; AREc32 ARE-luciferase reporter (MCF7-derived line), luminescence, 24 h; also: potency is read from the fitted curve at half-maximal effect; % of control where 0% means no effect; nearly all actives have a fitted effect of over 65% in size
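For detection, Steady-Glo was added and plates sat 30 min at RT; before that, AREc32_Fluc cells grown overnight in OPTI-MEM/5% FBS had been treated with 23 nL compound for 24 hr at 37 deg C.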
Nrf2 inh = blocks Nrf2 signaling; A549 ARE-Fluc reporter, luciferase luminescence, 18-24 h; Potency, µM (doses to about 46 µM), without a hit: at the top dose activity change, negative = inhibition, usual class: inhibitors; 360,000 compounds, 2.1% hits; also: potency is read from the fitted curve at half-maximal effect; % is scaled to controls: 0 for no effect and ±100 for the full control effect; nearly all actives have a fitted effect of over 60% in size
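A549 ARE_Fluc cells (5000/well, 5% FBS OPTI-MEM) pre-incubated 2 h, then treated with compounds 18-24 h at 37C/5% CO2 in concentration-response. CellTiter-Fluor viability read first; BugLite luciferase luminescence after 15 min at room temperature gives Nrf2 activity.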
Giardia kill = Giardia lamblia killing. Giardia lamblia trophozoite viability. activity change, % at 7.66 µM, hits read low. 340,000 compounds, 0.15% hits. AID 540267; in the data active = activity change below about -80%; inconclusive = between about -30% and that limit;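 also: parasites exposed to compound for two days anaerobically before the ATP read; % is scaled to controls: 0 for no effect and ±100 for the full control effect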
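Viability, read as ATP luminescence: trophozoites at 100 cells/well, compound added, 48 hrs anaerobic at 37 deg C, then 15-30 min room-temperature development before reading.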
A549 tox-1 = counter-screen for Nrf2 inhibitors: cytotoxicity in A549 cells; A549 ARE-Fluc cells, CellTiter-Fluor viability, 18-24 h; Potency, µM (series often up to 46 µM), without a hit: at the highest dose activity change, negative = cytotoxicity, most hits filed as inhibitors; 390,000 compounds, 0.16% hits; AID 504648; also: potency is read from the fitted curve at half-maximal effect; % is scaled to controls: 0 for no effect and ±100 for the full control effect
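Cytotoxicity counterscreen: CellTiter-Fluor fluorescence was measured in A549 ARE_Fluc cells after 18-24 h of compound exposure in a concentration series. The subsequent BugLite luminescent read reports ARE-luciferase activity.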
FLuc counter 3 = counter-screen for Nrf2 inhibitors: firefly luciferase enzyme inhibition; shares compounds with Nrf2 inh; purified firefly luciferase, luminescence inhibition; 1,400 compounds, 4% hits; Potency, µM (titrated, usually from 57.5 µM), without a hit: at the top dose activity change, negative = inhibition, actives largely listed as inhibitors; AID 720522; also: potency is read from the fitted curve at half-maximal effect; % is scaled to controls: 0 for no effect and ±100 for the full control effect; nearly all actives have a fitted effect of over 65% in size
A549 tox-2 = counter-screen for Nrf2 inhibitors: cytotoxicity in A549 ARE cells | shares compounds with Nrf2 inh | A549 ARE-Fluc cells, cytotoxicity counterscreen | Potency, µM (series often up to 46.1 µM), inactives show at the highest dose activity change, negative = cytotoxicity, actives largely listed as inhibitors | 1,400 compounds, 2% hits | AID 720523;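 also: potency is read from the fitted curve at half-maximal effect; cells exposed to compounds for 18 to 24 hours; % is scaled to controls: 0 for no effect and ±100 for the full control effect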
Nrf2 ARE inh = confirmation of Nrf2 inhibitors in A549 ARE reporter cells; shares compounds with Nrf2 inh; A549 ARE-firefly luciferase reporter, luminescence; Potency, µM (series often up to 46.1 µM), without a hit: at the highest dose activity change, negative = inhibition, most hits filed as inhibitors; 1,400 compounds, 74% hits; also: potency is read from the fitted curve at half-maximal effect; % is scaled to controls: 0 for no effect and ±100 for the full control effect; nearly all actives have a fitted effect of over 65% in size
An asterisk follows results filed as active; ? = inconclusive; nt = no result given; ! = a repeat was not active; [ ] = another dose, or the depositor's remark. Unless noted, calls follow the shape of the dose curve; as a rule, active = well fitted curve in the direction sought with a large enough effect; inconclusive = small, poorly fitted or top-dose-only effect, or another doubt; inactive = no such curve, though single readings can be large; an effect the other way counts as inactive or inconclusive.

SMILES	IDH1 R132H inh	Apoferritin bind	Nrf2 ARE act	Nrf2 inh	Giardia kill	A549 tox-1	FLuc counter 3	A549 tox-2	Nrf2 ARE inh
CC(C)(C)n1nnnc1C(c1ccc(C(F)(F)F)cc1)N(Cc1ccc(F)cc1)Cc1ccco1 (stereo unspecified)	1%	-12%	5%	?	-21	-23%	nt	nt	nt
CCc1ccc(C2C(C(=O)O)c3ccccc3C(=O)N2C)cc1 (stereo unspecified)	1%	-7%	0%	6%	-4	-9%	nt	nt	nt
COc1ccccc1N1CCN(C(=O)CSc2n[nH]c(-c3ccccc3Cl)n2)CC1	-17%	4%	1%	nt	nt	-5%	nt	nt	nt
Cc1ccc(Cl)cc1N1CCN(C(=O)c2cc3c(=O)n(C)c4ccccc4c3n2C)CC1	-1%	1%	0%	4.1µM*	-4	-18%	4%	-22%	6.5µM*
CC1CCN(C(=O)CSc2nc3c(cnn3-c3ccccc3)c(=O)[nH]2)CC1	-4%	-12%	0%	5.8µM*	-16	-14%	3%	-23%	-26%
O=C(Nc1nc(-c2cc3ccccc3o2)cs1)c1ccc(S(=O)(=O)N2CCCC2)cc1	0%	-10%	-1%	4.1µM*	-1	-25%	-17%	-19%	5.2µM*
CCC(CC)C(=O)N(C)c1c(C)nc2c(OCc3cccc(OC)c3)cccn12	nt	nt	0%	nt	nt	nt	nt	nt	nt
CCc1ccc(NS(=O)(=O)c2ccc(C(=O)N(C)C)s2)cc1	3%	-16%	4%	nt	nt	6%	nt	nt	nt
FC(F)(F)c1cnc(N2CCC(=NOCc3ccc(Cl)cc3)CC2)c(Cl)c1	2%	-12%	-1%	8.2µM*	16	-25%	1%	21%	7%
CCn1cnc2c(Nc3ccc(CCC(=O)N=C(N)N)cc3)nc(C#N)nc21	nt	nt	nt	9%	nt	-5%	nt	nt	nt
CC(=O)c1cn(CCOc2ccccc2C)c2ccccc12	-7%	-16%	3%	4.6µM*	7	1%	-2%	5%	6.5µM*
O=S(=O)(NCc1ccncc1)c1ccc(F)c(F)c1	10%	nt	0%	nt	nt	nt	nt	nt	nt
Cc1cc(Br)ccc1NC(=O)C1CCN(S(=O)(=O)c2cccc3nsnc23)CC1	3%	52%	0%	?	nt	15%	nt	nt	nt
CCC(c1nnnn1Cc1ccccc1)N(Cc1ccccc1)Cc1cc2cc(C)ccc2[nH]c1=O (stereo unspecified)	nt	nt	nt	4.1µM*	-3	?	0%	-28%	?
Cc1csc(C)[n+]1CCC1CCCCC1	nt	nt	nt	nt	nt	nt	4%	-8%	15µM*
Cn1cc(S(=O)(=O)N2CCc3ccccc32)cc1C(=O)NC(C)(C)C	4%	-13%	-1%	2.1µM*	-10	-12%	3%	-7%	4.6µM*
Cc1nn(-c2ccccc2)c2sc(C(=O)Nc3cccc(O)c3)cc12	-6%	-9%	4%	?	nt	-8%	nt	nt	nt
CN1/C(=C\C=[N+](C)c2ccccc2)C(C)(C)c2ccccc21	5%	-22%	2%	0.82µM*	-5	9.2µM*	2%	?	1.2µM*
CC(=O)Nc1ccc(S(=O)(=O)NCCSCc2ccc(Cl)cc2Cl)cc1	-2%	-2%	-1%	9.2µM*	19	-4%	2%	-4%	10µM*
CC1(C)CC(N2CCCCC2)=CC(=[N+]2CCCCC2)C1	-1%	-3%	0%	2.3µM*	-18	-21%	2%	-13%	9.2µM*
Cc1ccc(NS(=O)(=O)c2ccc(C(=O)N3CCN(c4ncccn4)CC3)cc2)cc1	14%	-14%	1%	5.8µM*	-12	?	-1%	-4%	8.2µM*
Cc1nnsc1C(=O)Nc1ccc(S(=O)(=O)N2CCC(C)CC2)cc1	8%	-7%	0%	9.2µM*	-8	-15%	-1%	0%	5.2µM*
COc1ccc(C2c3c(nc(CCc4ccccc4)[nH]c3=O)Oc3ccc4ccccc4c32)cc1OC (stereo unspecified)	nt	nt	nt	6%	nt	5%	nt	nt	nt
C[n+]1c(/C=C/c2ccc(F)cc2)ccc2ccccc21	nt	nt	nt	nt	nt	nt	?	-21%	8.2µM*
OCC1OC(n2cnc3c(NCc4ccco4)ncnc32)C(O)C1O (stereo unspecified)	-2%	5%	?	7.3µM*!	14	?	3%	-21%	4.1µM*
SMILES	IDH1 R132H inh	Apoferritin bind	Nrf2 ARE act	Nrf2 inh	Giardia kill	A549 tox-1	FLuc counter 3	A549 tox-2	Nrf2 ARE inh
O=C1N=C(N2CCC(Cc3ccccc3)CC2)S/C1=C/c1cn[nH]c1-c1ccccc1	0%	-19%	0%	?	-5	-15%	-1%	-6%	?
COc1ccc(CCNc2cc(N3CCN(C(=O)c4ccccc4F)CC3)ccc2[N+](=O)[O-])cc1OC	14%	-7%	1%	2.1µM*	-3	?	1%	-27%	6.5µM*
Cc1cc(C(=O)CN2C(=O)c3ccccc3S2(=O)=O)c(C)n1C(C)C	4%	nt	-3%	2.9µM*	0	-1%	6.7µM*	7%	8.2µM*
COc1ccc(N2CCN(CCCNC(=O)c3sc4ncccc4c3-n3cccc3)CC2)cc1	-7%	-6%	5%	nt	nt	-3%	nt	nt	nt
Cc1cc(C(=O)O)ccc1-n1c(C)cc(/C=C(/C#N)C(=O)Nc2ccccc2)c1C	3%	-13%	0%	5.8µM*	10	1%	-16%	-7%	?
Cc1ccnc(NS(=O)(=O)c2ccc(NC(=O)c3cc(=O)c4ccc(C)c(C)c4o3)cc2)n1	-16%	2%	1%	-9%	nt	5%	nt	nt	nt
Cc1ccc(S(=O)(=O)N2CCN(c3nc(-c4ccnnc4)nc4ccccc34)CC2)cc1	nt	nt	nt	6%	-3	8%	nt	nt	nt
Cc1cnc2ccc3ccccc3c2c1C	nt	nt	nt	nt	nt	nt	?	-27%	6.5µM*

Screens as filed in PubChem.
